IMPase inh: qHTS Assay for Identifying the Cell-Membrane Permeable IMPase Inhibitors; Inositol monophosphatase 1 (Rattus norvegicus), P97697; CHO-M1 cells, IP1 accumulation, HTRF TR-FRET ratio; inhibition (IP1 accumulation), % at 46.1 µM; 120,000 tested, under 10 active; AID 901, 2007; active = well fitted curve in the direction sought with a large enough effect in the signal ratio, not every such curve was filed as active; inconclusive = small, poorly fitted or top-dose-only effect, or a change in a side signal; inactive = no such curve, though single readings can be large or run the other way; the % refers to the signal ratio;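 also: cells stimulated with carbachol in lithium chloride buffer; plate controls were DMSO basal wells for no effect and reference inhibitor wells for full effect; higher means more IMPase inhibition seen as more IP1 and lower FRET ratio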
Target sequence (P97697 whole entry, looked up): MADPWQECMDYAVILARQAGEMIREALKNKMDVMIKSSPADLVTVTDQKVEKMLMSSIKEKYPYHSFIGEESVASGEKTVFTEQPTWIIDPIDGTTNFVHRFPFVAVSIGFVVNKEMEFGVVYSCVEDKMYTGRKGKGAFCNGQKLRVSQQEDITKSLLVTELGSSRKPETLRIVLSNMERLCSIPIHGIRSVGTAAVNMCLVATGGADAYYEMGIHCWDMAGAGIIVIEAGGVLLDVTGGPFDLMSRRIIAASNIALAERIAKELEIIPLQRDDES
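CHO-M1, 2000 cells/well, cultured 16–30 h; cpd up to 46 uM; carbachol (50 uM solution, stimulation buffer w/ 50 mM LiCl, pH 7.4), 30 min 37C; IP-One TR-FRET, 10 min RT; Ex 320/Em 665, 620; Hill-fit AC50.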
PNC assembly inh: High Content Assay for Compounds that inhibit the Assembly of the Perinucleolar Compartment; 140,000 tested, 3.1% active; PC3M PTB-GFP, PNC prevalence imaging, 16 h; hits give low values; activity change (PNC), negative = inhibition, % at 10 µM;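 active = readout at or below -70, meaning at least 70% loss of cells showing the perinucleolar compartment, a nuclear body marking cancer cells; inconclusive = readout between -30 and a set limit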;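 also: plate controls were DMSO wells for no effect and camptothecin positive control wells for full effect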
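Compounds are pinned in duplicate onto adhered PC3M cells stably expressing GFP-tagged PTB and incubated 16 h at 37 C. Cells are then fixed, nuclei stained with Hoechst, and PNC-positive cells counted.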
HPGD inh: qHTS Assay for Inhibitors of HPGD (15-Hydroxyprostaglandin Dehydrogenase); Potency, µM, for the others: top-dose activity change, negative = inhibition, actives largely listed as inhibitors; 150,000 tested, 4.3% active; 15-hydroxyprostaglandin dehydrogenase [NAD(+)] (Homo sapiens), P15428; purified HPGD, NADH fluorescence kinetic, PGE2 substrate; AID 894, 2007; also: potency is read from the fitted curve at half-maximal effect
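20 nM HPGD preincubated 15 min at room temperature with compound in 50 mM Tris-HCl pH 8, 0.01% Tween 20. Started with 1 mM NAD+ and 30 uM prostaglandin E2; NADH fluorescence (360/450 nm) read 5 times over 30-s intervals, last minus first.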
IMPase Li inh: qHTS Assay for Identifying the Cell-Membrane Permeable IMPase Inhibitors: Potentiation with Lithium. Potency, µM (highest dose often 59.4 µM), for the others: at the top dose activity, negative = IMPase inhibition, usual class: inhibitors. CHO-M1 cells, IP1 TR-FRET (IP-One), carbachol + lithium. 210,000 tested, 0.35% active. AID 1457, 2008; active = well fitted inhibition curve with a large enough effect; inconclusive = small, poorly fitted or top-dose-only effect; inactive = no such curve, though single readings can be large or run the other way;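 also: IP1 builds up when IMPase is blocked and the TR-FRET signal falls; potency is read from the fitted curve at half-maximal effect; plate controls were basal vehicle for no effect and high inhibitor control for full effect; nearly all actives have a fitted effect of over 50% in size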
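Lithium-sensitised IP1 accumulation assay; M1-expressing CHO cells treated 30 min at 37C with compound. Competitive antibody detection by time-resolved FRET followed a 10 min room-temperature lysis step.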
ALDH1A1 inh: qHTS Assay for Inhibitors of Aldehyde Dehydrogenase 1 (ALDH1A1); Aldehyde dehydrogenase 1A1 (Homo sapiens), P00352; Purified ALDH1A1, NADH fluorescence, propionaldehyde substrate; Potency, µM (titrated, usually from 75.3 µM), inactives show top-dose activity, negative = inhibition, hits mostly inhibitors; 220,000 tested, 7.3% active; AID 1030, 2008;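 also: potency is read from the fitted curve at half-maximal effect; plate controls were no enzyme wells and a reference inhibitor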
* = called active by the depositor; ? = inconclusive; nt = no result shown; [ ] = remark or other dose. A selection: hits, their analogues and other compounds. The true share with any hit is near 11%. Unless noted, calls follow the shape of the dose curve; as a rule, active = well fitted inhibition curve with a large enough effect (not every such curve was filed as active); inconclusive = small, poorly fitted or top-dose-only effect, or another doubt; inactive = no such curve, though single readings can be large or run the other way. Unless noted, % is scaled to controls: 0 for no effect and ±100 for the full control effect.

SMILES	IMPase inh	PNC assembly inh	HPGD inh	IMPase Li inh	ALDH1A1 inh
CN(C)c1nc(OCCNC(=O)Nc2ccccc2)nc(N2CCCCC2)n1	nt	nt	nt	9.5%	0.891µM*
Cc1ccc(C)c(CSc2nnc(-c3cccnc3)o2)c1	6.1	25.8	25.1µM*	-3.6%[38.3 µM]	?
CC(C)(C)C(=O)Cn1c(=N)n(Cc2ccccc2)c2ccccc21	9.4	-118.9*	-1.3%	11.6%	-7.4%
Cc1cc(C)c(NC(=O)c2sc3nc4c(cc3c2N)C(=O)CC(C)(C)C4)c(C)c1	nt	19.4	-11.7%	-2.1%	0.251µM*
O=C(CCNS(=O)(=O)c1cccc2nonc12)NCCc1ccc(Cl)cc1	-10.8	25.4	-5.0%	20.4%[38.3 µM]	20µM*
O=C(COC(=O)C1CC(O)CN1S(=O)(=O)c1ccc(Cl)cc1)c1ccccc1Cl (configuration not stated)	nt	-21.6	-1.7%	6.6%	17.8µM*
COC(=O)c1ccc(CN2CCN(Cc3ccc(F)cc3)C(CCO)C2)cc1 (configuration not stated)	nt	nt	nt	11.8%	16.6%
O=S(=O)(NCCc1cn2ccccc2n1)c1ccc2c(c1)CCCC2	nt	-2.0	-5.5%	5.8%	?
COC(=O)C1=C(C)[C@@H](O)[C@@H](C)[C@H](c2c(OC)c(OC)c(C)c(OC)c2OC)O1	nt	nt	nt	nt	3.7%[13.5 µM]
CC[C@H](C)[C@H](NC(N)=O)C(=O)NCCc1ccc(Cl)cc1Cl	nt	nt	nt	-4.9%	-2.4%
O=C1c2ccccc2C(=O)C1Cc1cccc2ccccc12	2.2	?	14.1µM*	-6.7%[38.3 µM]	?
